Inconclusive results are not listed. Activity calls are given as the source filed them. Rule for the calls: active = hit-call score of the fitted dose curve at least 0.9, where 1 is the maximum; inconclusive = response in the unintended direction; inactive = score below 0.9.

This passage reports outcome and AC50 results from PubChem BioAssay AID2283220 (EPA ToxCast).

human Serum/Glucocorticoid Regulated Kinase 1 (SGK1), SGK1 (gene 6446), sequence (O00141 whole entry, looked up): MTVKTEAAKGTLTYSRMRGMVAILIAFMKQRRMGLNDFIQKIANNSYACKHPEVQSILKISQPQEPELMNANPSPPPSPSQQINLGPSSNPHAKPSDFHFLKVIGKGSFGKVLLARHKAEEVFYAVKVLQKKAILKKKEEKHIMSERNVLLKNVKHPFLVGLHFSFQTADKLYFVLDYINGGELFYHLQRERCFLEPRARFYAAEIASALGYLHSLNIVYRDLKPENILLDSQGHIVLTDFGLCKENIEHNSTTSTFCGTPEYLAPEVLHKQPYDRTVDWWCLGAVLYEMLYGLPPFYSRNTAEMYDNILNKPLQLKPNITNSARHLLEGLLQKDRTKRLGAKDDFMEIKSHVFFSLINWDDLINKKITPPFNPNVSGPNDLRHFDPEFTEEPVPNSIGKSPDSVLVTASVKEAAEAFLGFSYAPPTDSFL

The assay deals with human Serum/Glucocorticoid Regulated Kinase 1 (SGK1), SGK1 (gene 6446) (UniProt O00141). The experiment in a line: NVS_ENZ_hSGK1: NovaScreen (NVS) Enzymatic Assay for human Serum/Glucocorticoid Regulated Kinase 1 (SGK1). The protocol:
NVS_ENZ_hSGK1 is a biochemical, single-readout assay that uses extracted gene-proteins in a cell-free assay. Measurements were taken 1 hour after chemical dosing in a 96-well plate.NVS_ENZ_hSGK1 is one of one assay component(s) measured or calculated from the NVS_ENZ_hSGK1 assay. It is designed to make measurements of enzyme activity, a form of enzyme reporter, as detected with fluorescence intensity signals by Fluorescence and electrophoretic mobility shift technology.Data from the assay component NVS_ENZ_hSGK1 was analyzed into 1 assay endpoint. This assay endpoint, NVS_ENZ_hSGK1, was analyzed in the positive analysis fitting direction relative to DMSO as the negative control and baseline of activity. Using a type of enzyme reporter, loss-of-signal activity can be used to understand changes in the enzymatic activity as they relate to the gene SGK1. Furthermore, this assay endpoint can be referred to as a primary readout, because this assay has produced […] where this one serves a enzymatic activity function. To generalize the intended target to other relatable targets, this assay endpoint is annotated to the kinase intended target family, where the subfamily is serine/threonine kinase.
Binding assays used specific radioligands (tritiated, iodinated) with non-radioactive competitive displacement ligands in agonist or antagonist protocols (as indicated) and various reference compounds and inhibitors to titrate specific binding to receptors and transporters. Most enzyme assays (CYPs, kinases, phosphatases, proteases, HDACs) used recombinant protein and specific substrates (fluorescence mostly, some colorimetric and radioactive) and inhibitors, followed by a biochemical separation of substrate and product. All assays for the biochemical HTS were initially run in duplicate at a single concentration (10 uM for CYP450 assays and 25 uM for all others). Assay-chemical combinations meeting a pre-defined threshold (e.g., 30% inhibition and other criteria defined below) were then run in singleton concentration-response format with maximum concentration of 20 uM for CYPs and 50 uM for all others. Each assay was run with positive and negative controls, and concurrent controls on every plate. The follow-up (secondary) screen tested active chemical-pairs in concentration series, as well as a few additional assays not tested in the primary screen, some selected negative inactives, and several cases re-run in the concentration series for confirmatory purposes.
Take `OC(c1ccc(Cl)cc1)(c1ccc(Cl)cc1)C(Cl)(Cl)Cl`: the molecule was classed as inactive.

Turning to `COC(=O)c1ccccc1S(=O)(=O)NC(=O)N(C)c1nc(C)nc(OC)n1`, the outcome was inactive. One may read the AC50 as the concentration giving half of the maximal activity seen. `O=S(=O)(O)C(F)(F)C(F)(F)C(F)(F)C(F)(F)C(F)(F)C(F)(F)C(F)(F)C(F)(F)F`: the AC50 was 26.2 µM (active). For `COP(=S)(OC)Oc1ccc([N+](=O)[O-])cc1`, the molecule was classed as inactive. In the case of `Nc1c(Cl)cc([N+](=O)[O-])cc1Cl`, the result was inactive. Turning to `O=C(O)C(F)(F)C(F)(F)C(F)(F)C(F)(F)C(F)(F)C(F)(F)C(F)(F)F`, the molecule was classed as inactive. For `N#Cc1c(Cl)c(Cl)c(Cl)c(C#N)c1Cl`, the AC50 was 19.8 µM (active). Consider `CC(Oc1cccc(Cl)c1)C(=O)O` (centres undefined), for which the outcome was inactive.

For `CCNc1nc(Cl)nc(NCC)n1`, the molecule was classed as inactive.

As for `CCCC(=NOCC)C1=C(O)CC(CC(C)SCC)CC1=O` (centres undefined), the outcome was inactive. In the case of `O=C(O)COc1ccc(Cl)cc1Cl`, the result was inactive. The same measure, in the same setting: the same measure for `CC(C)OC(=O)Nc1cccc(Cl)c1`: “inactive”; for `S=C1NCCN1`: “inactive”; for `CNC(=S)S`: “inactive”.
